Assay outcomes from PubChem.
Sampled rows, rich in hits. Any-hit rate of the full collection: about 3.7%.
MazF activator: activators of E. coli MazEF toxin-antitoxin RNase, primary screen, biochemical, fluorescence, uHTS; Endoribonuclease toxin MazF (Escherichia coli (strain K12)), P0AE70; FAM/BHQ RNA-DNA oligo cleavage fluorescence, 5 h; 350,000 compounds, 0.32% hits; activation, % at 20 µM; in the data active = activation above about 50%
BoNT-A LC inh2: BoNT/A light chain protease inhibitors, primary screen, biochemical, flow cytometry, MLPCN library. multiplex microsphere protease substrate cleavage. inhibition, % at 10 µM. 360,000 compounds, 0.17% hits. AID 588499, 2011; note: plate controls were buffer without enzyme for full effect and enzyme alone for no effect
Autofluor counter: compound fluorescence in toxin protease inhibitor counterscreen; compound autofluorescence counterscreen, microsphere flow cytometry; stronger effect = higher value; fluorescence intensity (test concentration not listed); 360,000 compounds, 3.1% hits; AID 624483; in the data active = fluorescence intensity above about 16000; inconclusive = no clear call, values can overlap the other calls
BoNT-F LC inh: BoNT/F light chain protease inhibitors, primary screen, biochemical, flow cytometry, MLPCN library. Botulinum neurotoxin type F light chain protease (Clostridium botulinum). Multiplex microsphere protease cleavage assay. inhibition, % at 10 µM. 360,000 compounds, 0.22% hits. AID 588497, 2011; in the data active = inhibition above about 35%, passing the limit was not always enough; inconclusive = no clear call, values can overlap the other calls; note: plate controls were buffer without enzyme for full effect and enzyme alone for no effect
Anthrax LF prot: Bacillus anthracis LF protease inhibitors, primary screen, biochemical, multiplex microsphere, MLPCN library. 360,000 compounds, 0.12% hits. multiplex microsphere protease cleavage assay. inhibition, % at 10 µM. AID 588501, 2011. Lethal factor (Bacillus anthracis), P15917; note: plate controls were buffer without enzyme for full effect and enzyme alone for no effect
Target sequence (P15917 whole entry, looked up): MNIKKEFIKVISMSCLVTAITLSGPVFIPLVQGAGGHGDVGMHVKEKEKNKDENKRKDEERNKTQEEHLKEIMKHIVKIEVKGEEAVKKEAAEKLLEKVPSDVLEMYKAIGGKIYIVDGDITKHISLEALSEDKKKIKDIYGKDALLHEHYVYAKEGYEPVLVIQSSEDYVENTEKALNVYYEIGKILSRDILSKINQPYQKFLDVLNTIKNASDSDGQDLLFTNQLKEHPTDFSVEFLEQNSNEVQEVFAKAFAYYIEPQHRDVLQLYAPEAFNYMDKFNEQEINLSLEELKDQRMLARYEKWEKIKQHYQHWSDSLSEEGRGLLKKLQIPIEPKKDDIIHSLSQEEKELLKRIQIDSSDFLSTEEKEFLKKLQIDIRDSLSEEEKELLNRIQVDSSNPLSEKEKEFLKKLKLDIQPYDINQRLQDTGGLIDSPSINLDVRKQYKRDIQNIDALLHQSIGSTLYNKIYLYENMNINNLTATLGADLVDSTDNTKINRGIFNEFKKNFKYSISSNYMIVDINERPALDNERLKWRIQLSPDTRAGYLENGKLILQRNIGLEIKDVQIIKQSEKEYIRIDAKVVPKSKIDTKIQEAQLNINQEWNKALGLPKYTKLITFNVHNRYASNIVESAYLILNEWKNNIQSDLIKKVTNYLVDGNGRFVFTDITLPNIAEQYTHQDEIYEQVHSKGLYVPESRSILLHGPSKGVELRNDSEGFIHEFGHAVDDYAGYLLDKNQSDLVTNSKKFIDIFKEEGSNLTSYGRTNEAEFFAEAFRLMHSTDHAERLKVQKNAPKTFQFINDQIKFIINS
Starred values were filed as active, the others as inactive; u = inconclusive; x = not tested or not shown. Cut-off read from the data, not from the text of the source, unless noted: active = inhibition above about 30%; inconclusive = no clear call, values can overlap the other calls; inactive = below that.

SMILES	MazF activator	BoNT-A LC inh2	Autofluor counter	BoNT-F LC inh	Anthrax LF prot
COc1ccc(C(=O)N2CCCC(c3nc(-c4cccs4)no3)C2)cc1OC (stereo unspecified)	5.9	-4.5	25010*	-7.3	-1.3
Nc1nc2c(ncn2[C@@H]2O[C@H](CNC(=O)[C@H](N)Cc3cncn3COCc3ccccc3)[C@@H](O)[C@H]2O)c(=O)[nH]1	x	-0.3	5353	-8.7	3.0
CCC(=O)c1cn(Cc2ccccc2C#N)c2ccccc12	1.9	-1.7	23775*	-1.3	-0.1
CCS(=O)(=O)c1nc(S(=O)(=O)c2ccc(C)cc2)c(N2CCC(O)CC2)s1	1.3	0.3	4079	0.6	-1.2
CCc1cc(C(=O)COc2ccccc2F)c(O)cc1O	-7.4	u	18558*	2.1	-5.9
CC(C)OC(=O)c1ccc(N2CCN(c3ccc(F)cc3)CC2)nc1	-3.4	-2.5	3898	3.8	8.2
CC1(C)CC(=O)C=C(NNC(=O)c2ccccc2O)C1	-13.0	-1.0	16377*	-1.4	-3.9
Cc1ccc(OCC(=O)N/N=C/C=C/c2ccco2)cc1C	1.3	-1.3	2631	-12.1	-4.2
COc1cccc2cc(-c3nnc(SCC(=O)Nc4cc(C(F)(F)F)ccc4Cl)n3N)oc12	9.0	-2.1	23578*	-3.0	3.0
CSCCNC(=O)C1(C)CCN1C(=O)C/C=C/c1ccccc1 (stereo unspecified)	x	0.2	2801	-0.1	-8.7
Cc1cccc(Nc2c([N+](=O)[O-])ccc3nonc23)c1	-1.9	-9.4	3677	-13.8	-0.3
CC(C)CCN(C(=O)CNC(=O)c1ccco1)C(C(=O)NC1CCCCC1)c1cccnc1 (stereo unspecified)	0.3	1.4	5182	0.9	2.3
CC(=O)Nc1ccc2c(c1)nc(CCNC(=O)c1ccccc1)n2C	4.1	1.1	8296	7.3	-2.0
CCCCOC(=O)Nc1ccc(C(=O)OCCC)cc1	-13.1	1.7	22577*	2.2	-5.5
Nc1c(S(=O)(=O)c2ccccc2)c2nc3ccccc3nc2n1/N=C/c1ccco1	10.6	u	19798*	-1.0	-0.2
CSC1=NC=C(C#N)C2=NC(c3c(Cl)cccc3Cl)NN12 (stereo unspecified)	x	-0.6	4332	-1.8	-5.5
CCOC(=O)N1CCC(=NNC(N)=O)C1	1.8	0.0	3730	-9.8	-12.2
CCCCCCOc1ccc(CN2CCN(C)CC2)cc1	8.5	u	24568*	-4.0	-2.0
O=c1/c(=C/c2ccco2)sc2n1CN(c1ccccc1)CN=2	2.6	-0.5	2362	-10.8	-1.3
C=CCn1c(COc2ccc(F)cc2)nnc1SCC(=O)NC1CC1	6.4	3.7	5417	9.1	-3.6
CC(C)C1Cc2c(C#N)c(N)sc(=S)c2CO1 (stereo unspecified)	-7.7	72.2*	4054	0.0	47.1*
COc1cc(C(C)=O)ccc1Oc1ncnc2c1cnn2-c1ccc(C)c(C)c1	-5.8	0.6	8836	3.3	1.7
COc1ccc(N(CC(=O)NCc2ccc3c(c2)OCO3)S(=O)(=O)c2ccc(O)c(C(=O)O)c2)cc1	-0.9	8.6	u	-3.9	-4.6
O=C1N(Cc2cccc(Cl)c2)C[C@@H]2C[C@@H](c3cccc4ncccc34)N3CCC[C@@]123	-1.9	-1.1	4913	-5.9	-2.4
CC(C)CCCC(C)NC(=O)c1cc(S(=O)(=O)N2CCCCC2)ccc1N1CCOCC1 (stereo unspecified)	-11.1	0.8	8736	-7.1	6.9
SMILES	MazF activator	BoNT-A LC inh2	Autofluor counter	BoNT-F LC inh	Anthrax LF prot
O=C(c1nsc(Cl)c1Cl)N1CCCCC1	6.3	0.3	20635*	-0.2	-0.6
COc1cnc(-c2ccccn2)nc1Oc1ccc(Cl)cc1	-0.5	-0.2	16340*	2.5	1.6
CCCCOC(=O)c1cccc(NC(=O)CCC(=O)O)c1	4.2	u	20646*	-1.3	0.7
CCCCNC(=O)CSc1nc2ccsc2c(=O)n1CCCC(=O)NCCc1ccc(S(N)(=O)=O)cc1	2.7	-1.6	4985	-14.4	-5.7
O=C(CN1C(=O)C2CC=CCC2C1=O)Nc1nc2ccccc2s1 (stereo unspecified)	8.1	-1.1	4858	2.7	2.8
CN(C)S(=O)(=O)c1ccc(C(=O)NCc2ccc3[nH]c4c(c3c2)CCCC4)cc1	4.2	-0.3	5417	-9.2	-0.1
C=CCn1c(SCC(=O)Nc2cc(C)nn2-c2ccccc2)nnc1C1CCCCC1	-12.7	u	23513*	-5.1	-3.1
CCN(CCCNC(=O)CC(C(=O)N1CCc2ccccc21)n1ccnc1)c1ccccc1 (stereo unspecified)	0.6	6.1	18267*	5.2	-12.3
O=C(CSc1nnc(NC(=O)C2CC2)s1)Nc1ccccc1C(F)(F)F	0.3	0.3	6096	1.4	1.1
O=C(CSc1nnc(CNC(=O)c2ccco2)o1)Nc1cccc(Cl)c1	8.3	-1.3	5709	1.6	0.5
Cc1ccc(C(=O)NC(C)c2ccccc2)o1 (stereo unspecified)	2.3	1.5	22061*	2.8	-5.4
COC(=O)c1c(NC(C)=O)sc2c1CCCC2	-3.2	-1.6	4342	-32.3	-9.8
Cc1cc(S(=O)(=O)Nc2ccc3ccccc3c2)c(C)s1	-13.8	4.6	19290*	2.2	-4.5
CCN1CCN(C(=O)c2cc(-c3cccnc3)nc3ccc(Br)cc23)CC1	-0.7	u	20068*	-0.9	2.2
CCOC(=O)c1cnc2c(C)c(C)ccc2c1Nc1ccc(S(=O)(=O)Nc2ncccn2)cc1	0.3	-0.7	2107	4.6	-0.2
O=C(NNC1=NCCC1)c1cccc(Br)c1	6.0	-0.2	4194	22.2	-0.6
O=C(c1cccn2c(=O)c3ccccc3nc12)N1CCC2(CC1)OCCO2	-2.7	-0.6	22328*	-0.6	-1.1
O=C(Nc1ccc(N2CCOCC2)nc1)c1ccc(F)cc1	-2.7	0.5	22364*	-1.4	-1.2
CCc1ccc([C@@H]2C[C@H]3CN(Cc4ccccc4OC)C(=O)[C@]34CCCN24)cc1	-37.8	-6.6	24775*	33.9	7.2
Cn1c(=O)c2c(nc(NCC3CCCO3)n2C)n(C)c1=O (stereo unspecified)	6.0	0.6	8209	-7.1	4.9
CCCN(C(=O)CSc1n[nH]c(-c2ccc(OC)cc2)n1)c1c(N)n(Cc2ccccc2)c(=O)[nH]c1=O	9.3	9.5	3501	9.2	7.1
Cc1ccc(NC2=NCC(=O)N2Cc2cccs2)cc1C	-15.4	0.3	2474	1.2	-0.7
CC(C)(C)NC(=O)CSc1nc2cc(S(=O)(=O)N3CCCCC3)ccc2o1	4.7	-0.7	5737	-5.2	-1.8
CCN(C(=O)Cc1c(C(=O)O)[nH]c2ccccc12)c1cc(OC)ccc1OC	0.1	0.3	20129*	-1.1	-4.0
CCOC(=O)c1oc2ccc(S(=O)(=O)N3CCOCC3)cc2c1C	-7.5	u	16344*	-0.7	-1.4
CC(C)Cn1cc(C(=O)NCCCN2CCCC2=O)c2c3ccccc3n(C)c2c1=O	2.7	-1.4	16933*	-1.7	-0.2
